Source: PubChem BioAssay
Active and inactive are the calls of the source. Unless noted, how the calls were made is not given here.

How the values were obtained:
[1] = resazurin metabolic signal in HepG2 cells – cell-based, resazurin fluorescence, 24 h, PK04 Diversity Set, profiling panel (AID 1172); conditions: HepG2 viability, higher = more signal; further: test concentration not given here
[2] = budding yeast growth changes without added modifier – OD600, strain BY4716, 24 h, basal condition, primary screen (AID 1173); conditions: S. cerevisiae BY4716 growth, OD600, 24 h; higher = more signal, called active from +8 up or from −8 down
[3] = viability profiling in MM1S myeloma cells – cell-based, resazurin fluorescence, basal, 24 h, PK04 Diversity Set, profiling panel (AID 1174); conditions: higher = more signal, called active from +8 up or from −8 down;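 further: MM1S multiple myeloma cell line; test concentration not given here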
[4] = molecular target: Dihydroorotate dehydrogenase (quinone), mitochondrial (Plasmodium falciparum (isolate 3D7)) (UniProt Q08210); assay: inhibition of P. falciparum DHODH – biochemical, C-terminal His tag, absorbance 600 nm, primary screen (AID 1175); conditions: PfDHODH enzyme, DCIP absorbance 600 nm; higher = more signal, called active from +8 up or from −8 down;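 further: recombinant parasite enzyme with a five histidine tag at its C terminus; test concentration not given here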
[5] = inhibition of PAO1 biofilm formation – strain PAO1, LB-PBS medium, absorbance 600 nm, primary screen (AID 1176); further: test concentration not given here; conditions: P. aeruginosa PAO1 growth/biofilm, A600, 12 h; higher = more signal
[6] = growth modulation of vineyard yeast isolate – strain RM11-1a, OD600, basal, 24 h, primary screen (AID 1177);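 further: cultures grown under basal conditions with no added stressor; test concentration not given here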; conditions: S. cerevisiae RM11-1a growth, OD600, 24 h; higher = more signal, called active from +8 up or from −8 down
[7] = growth of efflux-deficient E. coli DRC39 – strain DRC39, OD650, 24 h, E. coli filamentation inducers, primary screen (AID 1178);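 further: growth measured as culture turbidity by optical density at 650 nm; test concentration not given here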; conditions: E. coli DRC39 acrAB, higher = more signal, called active from +8 up or from −8 down
[8] = growth of efflux-deficient E. coli DRC39 – strain DRC39, OD650, 48 h, E. coli filamentation inducers, primary screen (AID 1179);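 further: screen aims at cell division blockers that make cells filament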; conditions: E. coli DRC39 delta-acrAB growth, higher = more signal, called active from +8 up or from −8 down
[9] = viability profiling in RPMI8226 myeloma cells – cell-based, resazurin fluorescence, basal, 24 h, PK04 Diversity Set, profiling panel (AID 1180); conditions: higher = more signal;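 further: RPMI8826 multiple myeloma cell line at 5000 cells per well; test concentration not given here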
[10] = molecular target: E3 ubiquitin-protein ligase XIAP (Homo sapiens) (UniProt P98170); assay: small molecules binding XIAP protein – biophysical, small-molecule microarray, fluorescence 635 nm, primary screen (AID 1181); conditions: higher = more signal;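 further: score merges 667 nm emission and signal to noise over triplicate slides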
Chain of E3 ubiquitin-protein ligase XIAP (Homo sapiens) (P98170 whole entry, looked up): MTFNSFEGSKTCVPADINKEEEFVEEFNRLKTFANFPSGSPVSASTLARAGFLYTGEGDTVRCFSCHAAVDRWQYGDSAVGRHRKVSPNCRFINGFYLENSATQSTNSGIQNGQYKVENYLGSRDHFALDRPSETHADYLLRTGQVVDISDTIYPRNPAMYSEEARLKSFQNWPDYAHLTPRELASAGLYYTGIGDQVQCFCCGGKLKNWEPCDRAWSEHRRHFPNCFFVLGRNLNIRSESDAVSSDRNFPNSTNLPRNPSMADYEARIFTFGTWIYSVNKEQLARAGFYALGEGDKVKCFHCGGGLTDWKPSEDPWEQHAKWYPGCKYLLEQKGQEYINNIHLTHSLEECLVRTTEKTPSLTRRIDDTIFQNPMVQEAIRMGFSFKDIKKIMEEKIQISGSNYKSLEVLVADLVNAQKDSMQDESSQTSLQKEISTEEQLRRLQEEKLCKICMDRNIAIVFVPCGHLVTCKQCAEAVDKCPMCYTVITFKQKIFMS

Chain of Dihydroorotate dehydrogenase (quinone), mitochondrial (Plasmodium falciparum (isolate 3D7)) (Q08210 whole entry, looked up): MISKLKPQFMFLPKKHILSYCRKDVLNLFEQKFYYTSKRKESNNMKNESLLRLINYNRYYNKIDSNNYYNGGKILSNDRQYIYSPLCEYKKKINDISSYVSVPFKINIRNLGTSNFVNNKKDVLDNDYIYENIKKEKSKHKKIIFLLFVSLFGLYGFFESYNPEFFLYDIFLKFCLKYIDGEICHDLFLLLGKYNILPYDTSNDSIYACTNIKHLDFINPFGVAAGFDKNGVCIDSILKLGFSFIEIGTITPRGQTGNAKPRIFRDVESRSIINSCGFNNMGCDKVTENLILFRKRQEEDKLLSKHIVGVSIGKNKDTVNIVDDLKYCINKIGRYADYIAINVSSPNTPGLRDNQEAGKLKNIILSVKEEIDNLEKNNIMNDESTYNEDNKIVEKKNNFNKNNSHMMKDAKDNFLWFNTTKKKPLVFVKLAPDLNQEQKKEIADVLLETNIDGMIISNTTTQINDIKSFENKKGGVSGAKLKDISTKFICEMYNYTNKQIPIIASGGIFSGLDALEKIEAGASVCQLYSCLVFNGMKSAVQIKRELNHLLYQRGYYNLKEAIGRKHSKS

Structure (SMILES)	z-score [1]	z-score [2]	z-score [3]	composite z-score [4]	z-score [5]	z-score [6]	z-score [7]	z-score [8]	z-score [9]	composite z-score [10]
CCCC[C@H]1CN2[C@@H](CC[C@@H](C)[C@@H]2c2ccc(Br)cc2)C(=O)O1	0.314	-2.36 (inactive)	1.05 (inactive)	-0.355 (inactive)	-0.515 (inactive)	0.0621 (inactive)	-0.959 (inactive)	-0.985 (inactive)	0.919	0.127
COC(=O)[C@@H]1CC[C@H](C)[C@@H](c2ccc(Br)cc2)N1	0.138	0.86 (inactive)	0.176 (inactive)	0.496 (inactive)	0.119 (inactive)	1.27 (inactive)	0.45 (inactive)	-0.836 (inactive)	0.279	1.27
CO[C@H]1COC(=O)[C@H](C)COC(=O)[C@@H](OCc2ccccc2)C=C[C@@H]1C	0.176	-2.14 (inactive)	-0.114 (inactive)	0.175 (inactive)	-0.355 (inactive)	-0.077 (inactive)	1.02 (inactive)	0.636 (inactive)	-0.476	-0.138
COC(=O)C(C(=O)OC)C1CCCC(=O)C1 (stereo not given)	-0.598	-0.272 (inactive)	-1.14 (inactive)	0.437 (inactive)	-0.482 (inactive)	0.386 (inactive)	-1.37 (inactive)	-0.561 (inactive)	-0.53	-0.34
C=C(C)C(=O)OC[C@H]1CN2[C@@H](CC[C@@H](C)[C@@H]2c2ccc(Br)cc2)C(=O)O1	0.497	-1.84 (inactive)	-0.255 (inactive)	0.672 (inactive)	-0.136 (inactive)	0.912 (inactive)	0.644 (inactive)	-1.77 (inactive)	-0.314	0.256
CC(C)CN1CCc2nc(-c3ccccc3)c3c(c2C1)CO[C@@H](C)C3	-0.622	-1.33 (inactive)	1.21 (inactive)	0.638 (inactive)	-0.588 (inactive)	0.697 (inactive)	-0.838 (inactive)	-0.0811 (inactive)	0.829	-0.22
C=CC[C@@H]1C=CC(ON=C(C)C)[C@@H](CO)O1 (stereo not given in full)	-0.689	0.381 (inactive)	-0.389 (inactive)	0.532 (inactive)	-0.254 (inactive)	1.1 (inactive)	0.832 (inactive)	-1.16 (inactive)	0.283	-0.267
CCOC(=O)NN=C1C[C@@H](O)[C@@H](O)[C@@H]2[C@@H]3C(=O)N(CC)C(=O)[C@@H]3CC[C@H]12	-0.635	0.467 (inactive)	-2.97 (inactive)	0.463 (inactive)	0.0578 (inactive)	0.355 (inactive)	0.334 (inactive)	0.388 (inactive)	-1.04	0.0119
COC(=O)[C@@H]1CC[C@H](C)[C@@H](c2ccc(Br)cc2)N1C[C@@H](O)CN=[N+]=[N-]	-0.36	-11.9 (active)	0.506 (inactive)	-3.04 (inactive)	0.733 (inactive)	-0.492 (inactive)	-1.47 (inactive)	-2.14 (inactive)	-0.0718	-0.0118
CO[C@H]1C[C@@H]2C[C@H](O)CC(CC(=O)O[C@@H](C=CCC(C)C)C[C@@H]3CC[C@H](C)[C@@H](C1)O3)O2	-0.37	-1.47 (inactive)	-0.0942 (inactive)	-0.928 (inactive)	-0.139 (inactive)	-1.65 (inactive)	-0.033 (inactive)	-0.394 (inactive)	-0.384	0.0256
CO[C@@H]1C=CCC(=O)N[C@@H](C)C(=O)OC[C@@H](OC)[C@H](C)C=CCC(=O)OC[C@H]1C	-0.103	-0.615 (inactive)	0.697 (inactive)	-0.765 (inactive)	-0.507 (inactive)	-0.718 (inactive)	0.267 (inactive)	-0.42 (inactive)	0.103	-0.169
CC(=O)OC[C@H]1O[C@H](CC=NO[C@H](C)c2cn([C@@H]3COC[C@H]3O)nn2)C=C[C@@H]1OC(C)=O	-0.648	-0.199 (inactive)	0.134 (inactive)	-1.64 (inactive)	0.441 (inactive)	-1.9 (inactive)	-0.716 (inactive)	-0.743 (inactive)	0.0142	-0.0447
CC(=O)OC[C@H]1O[C@@H](ON=C(C)C)[C@H](OC(C)=O)[C@@H](OC(C)=O)[C@@H]1OC(C)=O	0.199	0.515 (inactive)	-0.0437 (inactive)	-0.696 (inactive)	0.569 (inactive)	0.0958 (inactive)	-0.308 (inactive)	-2.31 (inactive)	-0.0678	0.0478
CC(C)=CCCC(C)=CCON=C1C[C@@H](O)[C@@H](O)[C@@H]2[C@@H]3C(=O)N([C@@H](C)c4ccccc4)C(=O)[C@@H]3CC[C@@H]12	-0.243	0.408 (inactive)	-0.32 (inactive)	-0.0515 (inactive)	0.283 (inactive)	-0.471 (inactive)	-0.464 (inactive)	-0.131 (inactive)	-0.249	-0.0476
COC(=O)[C@H](C)NC(=O)CCC1CC(OC(=O)NCc2cccc3ccccc23)CC2(CCCC(COC(=O)NCCOc3ccccc3)O2)O1 (stereo not given in full)	0.311	-0.689 (inactive)	0.875 (inactive)	-0.989 (inactive)	-0.458 (inactive)	0.149 (inactive)	0.008 (inactive)	-0.693 (inactive)	0.564	-0.275
COc1cccc([C@H]2Oc3ccc(OC)cc3C(=NOCC[C@@H]3C=C[C@H](OC(C)=O)[C@@H](COC(C)=O)O3)[C@@H]2O)c1	-0.76	0.813 (inactive)	-0.698 (inactive)	0.472 (inactive)	0.0767 (inactive)	0.614 (inactive)	0.688 (inactive)	-0.53 (inactive)	-0.583	0.0123
CC(CCN1CCCc2nc(C)c(C)cc21)=NOC[C@@H](C)[C@H](OCc1ccccc1)C(C)C	-0.135	-3.26 (inactive)	0.0518 (inactive)	-2.07 (inactive)	-0.0417 (inactive)	-1.86 (inactive)	-0.787 (inactive)	0.262 (inactive)	-0.0093	0.0153
CCOC(=O)[C@H](CC(C)C)NC(=O)CCC1CC(OC(=O)NCc2ccc3c(c2)OCO3)CC2(CCCC(COC(=O)NCCOC)O2)O1 (stereo not given in full)	1.22	-0.383 (inactive)	0.982 (inactive)	-0.617 (inactive)	-0.516 (inactive)	0.418 (inactive)	0.214 (inactive)	-1.31 (inactive)	0.912	-0.0784
CCC1=NOC(CCC2CC(OC(=O)NCc3cccc4c3OCO4)CC3(CCCC(COC(=O)NCCc4ccc(Cl)cc4)O3)O2)C1 (stereo not given)	0.22	0.519 (inactive)	-0.0555 (inactive)	-0.362 (inactive)	0.52 (inactive)	0.0088 (inactive)	0.137 (inactive)	0.377 (inactive)	0.73	-0.0476
CC(CCC(=O)OC[C@H]1O[C@H](C#Cc2ccccc2)C=C[C@@H]1Oc1ccc(C)cc1)=NO[C@@H](C)c1cc(-c2c(C)cc(C)cc2C)no1	-0.53	0.0942 (inactive)	0.281 (inactive)	1.04 (inactive)	-0.798 (inactive)	0.333 (inactive)	-0.135 (inactive)	0.213 (inactive)	0.838	-0.102
CCN(CC)CC(O)CN1CCCCc2nc(C)c(C)cc21 (stereo not given)	-0.148	-0.571 (inactive)	0.423 (inactive)	-2.78 (inactive)	0.711 (inactive)	-1.48 (inactive)	0.721 (inactive)	0.0142 (inactive)	0.259	-0.271
O=C1[C@H]2[C@H]3[C@H](O)[C@H](O)CC(=NO[C@@H]4O[C@H](CO)[C@@H](O)[C@H](O)[C@H]4O)[C@H]3CC[C@H]2C(=O)N1c1ccc(F)cc1F	0.487	0.191 (inactive)	-0.141 (inactive)	-1.08 (inactive)	-0.377 (inactive)	-0.638 (inactive)	0.166 (inactive)	-0.196 (inactive)	0.371	0.394
C#CCCCON=C1[C@H]2CCn3c(=O)n(Cc4cc5c(cc4Cl)OCO5)c(=O)n3[C@H]2[C@H](O)[C@@H]2O[C@H]12	-0.242	0.606 (inactive)	-0.16 (inactive)	0.605 (inactive)	-0.106 (inactive)	0.432 (inactive)	0.313 (inactive)	-0.506 (inactive)	0.0334	-0.168
CC(=O)OC[C@H]1O[C@@H](ON=C(C)CCC(=O)OC[C@H]2O[C@H](C#Cc3ccccc3)C=C[C@@H]2Oc2ccc(C)cc2)[C@H](OC(C)=O)[C@@H](OC(C)=O)[C@@H]1OC(C)=O	0.0214	-0.053 (inactive)	0.364 (inactive)	-0.47 (inactive)	-0.102 (inactive)	0.0837 (inactive)	0.297 (inactive)	-0.905 (inactive)	0.135	-0.269
C[C@@H](c1ccccc1)N1C(=O)[C@H]2[C@H]3[C@H](O)[C@H](O)CC(=NOC[C@@H](O)COCc4ccco4)[C@H]3CC[C@H]2C1=O	-0.259	-0.123 (inactive)	0.899 (inactive)	-0.222 (inactive)	0.118 (inactive)	-0.286 (inactive)	-0.501 (inactive)	-0.267 (inactive)	0.0536	-0.102
